Measurements as given in the supplement of paper PMC10338343.
± gives the standard deviation.

Tested on: MILI (PIWIL2) piRISC loaded with L1MC piRNA (26 nt)
Assay: pre-steady-state target cleavage rate (min^-1); guide: L1MC piRNA 5'p-UAACUAAAUACUAUGCAAGCUGUAGG; MIWI and MILI are mouse PIWI proteins and EfPiwi is from a freshwater sponge; tags in brackets are library labels; higher = faster piRNA-guided slicing of the target
Procedure, shortened: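 For Cleave-'n-Seq, a transcribed, DNA-blocked target RNA library […] met 1 nM active affinity-purified piRISC with one synthetic guide at 33 °C for 0–8 or 0–960 min in HEPES–potassium acetate buffer, with or without 500 nM GTSF1 partner protein. Uncleaved targets were sequenced and normalised to depth and weakly complementary targets, with three trials pooled and k3 capped at 0.0001 min^-1. A burst-and-steady-state fit supplied the pre-steady-state cleavage rate.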

[1] = auxiliary factor: 500 nM mouse GTSF1
[2] = auxiliary factor: none (no GTSF1)
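Further: 1 nM active piRISC with 0.1 nM target library at 33 °C single turnover.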

## UCCUGGAUCUGCUUGCAUUGUAUUUAGUUA
[1]
  pre-steady-state target cleavage rate: 0.159 ± 0.015
[2]
  pre-steady-state target cleavage rate: 0.00477 ± 0.0023

## UCCUGGAACAGCUUGCAUAGUUUUUAGUUA
[1]
  pre-steady-state target cleavage rate: 0.0586 ± 0.01
[2]
  pre-steady-state target cleavage rate: 0.00493 ± 0.0022

## UCCUGGAUGUCGUUGCAUAGUAGUUAGUUA
[1]
  pre-steady-state target cleavage rate: 0.013 ± 0.0052
[2]
  pre-steady-state target cleavage rate: 0.00511 ± 0.0031

## UCCUGGAUGUCGAUGCAUAGUAUUUACGUUA
[1]
  pre-steady-state target cleavage rate: 0.158 ± 0.033
[2]
  pre-steady-state target cleavage rate: 0.00337 ± 0.0029

## UCCUGGAUCAGCUUGGUUAGUAUUUAGUAA
[1]
  pre-steady-state target cleavage rate: 0.256 ± 0.031
[2]
  pre-steady-state target cleavage rate: 0.00444 ± 0.0025

## UCCUGGUACAGCUUGGUAAGUAUUUAGUAA
[1]
  pre-steady-state target cleavage rate: 0.18 ± 0.034
[2]
  pre-steady-state target cleavage rate: 0.00367 ± 0.0027

## UCCUGGUACAGCUAGCAUUGUAUUUAGUUA
[1]
  pre-steady-state target cleavage rate: 0.127 ± 0.017
[2]
  pre-steady-state target cleavage rate: 0.00717 ± 0.0034

## UCCUGGAUGUCGUUGCAUAGUAUUUCAGUUA
[1]
  pre-steady-state target cleavage rate: 0.0621 ± 0.017
[2]
  pre-steady-state target cleavage rate: 0.00397 ± 0.0033

## UCCUGGAUGUCGUUGCAUAGUAUUUAGUCA
[1]
  pre-steady-state target cleavage rate: 0.146 ± 0.024
[2]
  pre-steady-state target cleavage rate: 0.00639 ± 0.002

## UCCUGGAACAGGAAGCAUAGUAUUUAGUAA
[1]
  pre-steady-state target cleavage rate: 0.146 ± 0.013
[2]
  pre-steady-state target cleavage rate: 0.00297 ± 0.0027

## UCCUGGAUCAGCUUGCAAAGUAUUUUGUUA
[1]
  pre-steady-state target cleavage rate: 0.1 ± 0.018
[2]
  pre-steady-state target cleavage rate: 0.00456 ± 0.0025

## UCCUGGAUGUGCUUGGUUAGUAUUUAGUAA
[1]
  pre-steady-state target cleavage rate: 0.149 ± 0.026
[2]
  pre-steady-state target cleavage rate: 0.0127 ± 0.003

## UCCUGGAUGUGCUUGCUUUGUAUUUAGUUA
[1]
  pre-steady-state target cleavage rate: 0.0124 ± 0.0051
[2]
  pre-steady-state target cleavage rate: 0.00696 ± 0.0024

## UCCUGGAUGAGCUUGCAAAGUAUUAAGUUA
[1]
  pre-steady-state target cleavage rate: 0.0742 ± 0.012
[2]
  pre-steady-state target cleavage rate: 0.00449 ± 0.0026

## UCCUGGAUCAGGAAGCAUAGUAUUUAGUUA
[1]
  pre-steady-state target cleavage rate: 0.0634 ± 0.0094
[2]
  pre-steady-state target cleavage rate: 0.00311 ± 0.0023

## UCCUGGAUCAGCUUCGAUAGUAUUUAGUUA
[1]
  pre-steady-state target cleavage rate: 0.233 ± 0.018
[2]
  pre-steady-state target cleavage rate: 0.0034 ± 0.0021

## UCCUGGAUCAGCUUGCUAAGUAUUUAGUUA
[1]
  pre-steady-state target cleavage rate: 0.0871 ± 0.012
[2]
  pre-steady-state target cleavage rate: 0.0065 ± 0.0021

## UCCUGGAUGUCCUUGCAUGGUAUUUAGUUA
[1]
  pre-steady-state target cleavage rate: 0.0346 ± 0.011
[2]
  pre-steady-state target cleavage rate: 0.00814 ± 0.0026

## UCCUCCUACAGCUUGCAUUGUAUUUAGUAA
[1]
  pre-steady-state target cleavage rate: 0.182 ± 0.02
[2]
  pre-steady-state target cleavage rate: 0.00398 ± 0.002

## UCCUGGAUGUCGUUGCAUAGUAUUUAGUUU [g2:g18:cont:t1U]
[1]
  pre-steady-state target cleavage rate: 0.128 ± 0.016
[2]
  pre-steady-state target cleavage rate: 0.0134 ± 0.0037

## UCCUGGAUGAGGCUUGCAUAGUAUUUAGUUA
[1]
  pre-steady-state target cleavage rate: 0.186 ± 0.018
[2]
  pre-steady-state target cleavage rate: 0.0125 ± 0.0036

## UCCUGGAUGUGCAUGGAUAGUAUUUAGUUA
[1]
  pre-steady-state target cleavage rate: 0.11 ± 0.013
[2]
  pre-steady-state target cleavage rate: 0.0094 ± 0.0023

## UCCUGGAUGUCCUUGCAUAGUAUAAAGUUA
[1]
  pre-steady-state target cleavage rate: 0.0673 ± 0.015
[2]
  pre-steady-state target cleavage rate: 0.00312 ± 0.0028

## UCCUGCUACAGCUACGAUAGUAUUUAGUUA
[1]
  pre-steady-state target cleavage rate: 0.243 ± 0.02
[2]
  pre-steady-state target cleavage rate: 0.00263 ± 0.0024

## UCCUGGAUGUCCAAGCAUAGUAUUUAGUAA
[1]
  pre-steady-state target cleavage rate: 0.0187 ± 0.0069
[2]
  pre-steady-state target cleavage rate: 0.00309 ± 0.0027

## UCCUGGUACAGCUUGCAUAUAUUUAGUUA
[1]
  pre-steady-state target cleavage rate: 0.035 ± 0.011
[2]
  pre-steady-state target cleavage rate: 0.00493 ± 0.0024

## UCCUGCUACAGCUUGCAUAGUACUUUAGUUA
[1]
  pre-steady-state target cleavage rate: 0.194 ± 0.025
[2]
  pre-steady-state target cleavage rate: 0.00825 ± 0.0022

## UCCUGGAUGUGCUUGCAAAGUAUAUAGUUA
[1]
  pre-steady-state target cleavage rate: 0.0264 ± 0.0072
[2]
  pre-steady-state target cleavage rate: 0.00311 ± 0.0024

## UCCUGGAUGUCGAUGCAUAGUAUUUUAGUUA
[1]
  pre-steady-state target cleavage rate: 0.0747 ± 0.0088
[2]
  pre-steady-state target cleavage rate: 0.00647 ± 0.0026

## UCCUGGCACAGCUUGCAUAGUAUUUAGUUA
[1]
  pre-steady-state target cleavage rate: 0.289 ± 0.053
[2]
  pre-steady-state target cleavage rate: 0.0117 ± 0.0049

## UCCUGGAUGUCGAUGCAUGGUAUUUAGUUA
[1]
  pre-steady-state target cleavage rate: 0.0229 ± 0.0078
[2]
  pre-steady-state target cleavage rate: 0.00372 ± 0.0028

## UCCUGGAUCAGCAUGCAUAGUAUUUAGUUA
[1]
  pre-steady-state target cleavage rate: 0.314 ± 0.019
[2]
  pre-steady-state target cleavage rate: 0.0108 ± 0.0031

## UCCUGCUACAGCUUGCAUAGUAUUUAGUUC [g2:g25:cont:t1C]
[1]
  pre-steady-state target cleavage rate: 0.317 ± 0.021
[2]
  pre-steady-state target cleavage rate: 0.0145 ± 0.0033

## UCCUGGUACAGCUUGCAAUCUAUUUAGUUA
[1]
  pre-steady-state target cleavage rate: 0.0377 ± 0.013
[2]
  pre-steady-state target cleavage rate: 0.00455 ± 0.0036

## UCCUGGAUGAGCUUGGUUAGUAUUUAGUUA
[1]
  pre-steady-state target cleavage rate: 0.195 ± 0.02
[2]
  pre-steady-state target cleavage rate: 0.0158 ± 0.0039

## UCCUGGAUGAGGAUGCAUAGUAUUUAGUAA
[1]
  pre-steady-state target cleavage rate: 0.116 ± 0.029
[2]
  pre-steady-state target cleavage rate: 0.00444 ± 0.002

## UCCUGGUACAGCUUCGAUAGUAUUUAGUAA
[1]
  pre-steady-state target cleavage rate: 0.26 ± 0.046
[2]
  pre-steady-state target cleavage rate: 0.00305 ± 0.0029

## UCCUGGAACUGCUUGCAUAGUAUUUACUUA
[1]
  pre-steady-state target cleavage rate: 0.0984 ± 0.027
[2]
  pre-steady-state target cleavage rate: 0.00292 ± 0.0023

## UCCUGGUACAGGUUGCAUAGUAUUUACAAA
[1]
  pre-steady-state target cleavage rate: 0.0239 ± 0.011
[2]
  pre-steady-state target cleavage rate: 0.00315 ± 0.003

## UCCUGGAUGUGCUACCAUAGUAUUUAGUUA
[1]
  pre-steady-state target cleavage rate: 0.0577 ± 0.0094
[2]
  pre-steady-state target cleavage rate: 0.0039 ± 0.0022

## UCCUGGUACAGCUACGAUAGUAUUUAGUUA
[1]
  pre-steady-state target cleavage rate: 0.15 ± 0.016
[2]
  pre-steady-state target cleavage rate: 0.00343 ± 0.0026

## UCCUCCUACAGCAUGCAUAGUAUUAAGUUA
[1]
  pre-steady-state target cleavage rate: 0.2 ± 0.023
[2]
  pre-steady-state target cleavage rate: 0.00348 ± 0.0026

## UCCUCCUACAGCUUCGUUAGUAUUUAGUUA
[1]
  pre-steady-state target cleavage rate: 0.221 ± 0.013
[2]
  pre-steady-state target cleavage rate: 0.00396 ± 0.0017

## UCCUGGAUGUCGUUGCAUAGUAUUAUAGUUA
[1]
  pre-steady-state target cleavage rate: 0.173 ± 0.03
[2]
  pre-steady-state target cleavage rate: 0.00429 ± 0.0034

## UCCUGGUACAGCUUGCAUAGUAUCUAGUUA
[1]
  pre-steady-state target cleavage rate: 0.156 ± 0.029
[2]
  pre-steady-state target cleavage rate: 0.00431 ± 0.0025

## UCCUGGUACAGCUUGCAUAGAAAUUAGUUA
[1]
  pre-steady-state target cleavage rate: 0.0374 ± 0.011
[2]
  pre-steady-state target cleavage rate: 0.00311 ± 0.0031

## UCCUGGUACAGCUUGCAUAGUAUUUAUUUA
[1]
  pre-steady-state target cleavage rate: 0.166 ± 0.037
[2]
  pre-steady-state target cleavage rate: 0.0109 ± 0.0041

## UCCUGGAUGUCGAAGCAUAGUAUUUAGUUG [g2:g16:cont:t1G]
[1]
  pre-steady-state target cleavage rate: 0.0225 ± 0.0063
[2]
  pre-steady-state target cleavage rate: 0.00543 ± 0.0019

## UCCUGGAUCAGCUUGGUUAGUAUUUAGUUA
[1]
  pre-steady-state target cleavage rate: 0.209 ± 0.016
[2]
  pre-steady-state target cleavage rate: 0.0137 ± 0.0033

## UCCUGCUUCAGCUUGCUUAGUAUUUAGUUA
[1]
  pre-steady-state target cleavage rate: 0.287 ± 0.011
[2]
  pre-steady-state target cleavage rate: 0.00807 ± 0.0021

## UCCUGGAUGUCCUUGGUUAGUAUUUAGUUA
[1]
  pre-steady-state target cleavage rate: 0.0867 ± 0.022
[2]
  pre-steady-state target cleavage rate: 0.00681 ± 0.0022

## UCCUGGAUGUCCUUGCAUAGUACUUUAGUUA
[1]
  pre-steady-state target cleavage rate: 0.0282 ± 0.011
[2]
  pre-steady-state target cleavage rate: 0.00534 ± 0.0022
